Source: PMC5540273 (PLoS ONE, 2017)
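Also: KINOMEscan kinase panel screen.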

These molecules were tested on T1, YANK1. Settings: concentration: 1 μM,replicates: in singlicate; n = 1.
T1 construct: gene STK32A
`Cc1n[nH]c2cc(Nc3ccnc(Nc4cccc(CN5CCOCC5)c4)n3)ccc12` [GW682569] was tested, and the “%Inh” value was 9%.
With `Cn1ccc2ncnc(Oc3ccc(NC(=O)Nc4ccnc(C(F)(F)F)c4)c(Cl)c3)c21` the “%Inh” value was 0%.
In the case of `COC(=O)c1cccc(NC(=O)NC2CCN(c3ccnc(NCc4ccc(F)cc4)n3)CC2)c1` [GSK1379860], the “%Inh” value is reported as 0%.
`CCn1c(-c2nonc2N)nc2cncc(Br)c21` [SB-738004] was tested, and the “%Inh” value was 0%.
With `C[C@@H]1CCN(C(=O)N2CCCC2)C[C@@H]1N(C)c1ncnc2[nH]ccc12` the “%Inh” value was 15%.
With `O=C(NOCC1CC1)c1cc(Br)c(F)c(F)c1Nc1ccc(I)cc1Cl` the “%Inh” value was 0%.
In the case of `C[C@@H](Oc1cc(-n2cnc3cc(-c4cnn(C)c4)ccc32)sc1C(N)=O)c1ccccc1Cl` [GSK580432], the “%Inh” value is reported as 25%.
With `CN(c1ccc2c(c1)nc(NCc1ccc(F)cc1)n2C)c1ccnc(Nc2ccc(CS(C)(=O)=O)cc2)n1.Cl` [GW813244] the “%Inh” value was 0%.
`NC(=O)Nc1sc(-c2ccc(F)cc2)cc1C(N)=O` [GW789449] was tested, and the “%Inh” value was 4%.
In the case of `O=C(Nc1n[nH]c2cc(-c3ccco3)ccc12)C1CC1` [SB-737447], the “%Inh” value is reported as 0%.
With `CCn1c(-c2nonc2N)nc2cncc(CNC3CCNCC3)c21.Cl` [SB-747651] the “%Inh” value was 3%.
With `C[C@@H]1CNc2c(sc3ccc4nc(-c5ccc(O)cc5)ccc4c23)C(=O)N1` the “%Inh” value was 0%.
In the case of `O=C(Nc1ccc(Oc2ccc3nc(NC(=O)C4CC4)cn3n2)c(F)c1)c1cccn(-c2ccccc2)c1=O`, the “%Inh” value is reported as 0%.
`CS(=O)(=O)c1cccc(CNc2nc(Nc3ccc4c(c3)[C@@H]3C[C@@H]4CNC3=O)ncc2C(F)(F)F)c1` was tested, and the “%Inh” value was 0%.
In the case of `COc1cccc(OC)c1C(=O)Nc1cccc(-c2nn3ccccc3c2-c2ccnc(Nc3cccc(F)c3)n2)c1` [GSK361065], the “%Inh” value is reported as 0%.
In the case of `OCCn1cc(-c2cnc3nnn(Cc4ccc5ncccc5c4)c3n2)cn1`, the “%Inh” value is reported as 3%.
With `CC(=O)Nc1ccc(-c2cc3ncnc(SCC(=O)O)c3s2)cc1` the “%Inh” value was 0%.
`CCN1CCN(CCCC(=O)Nc2n[nH]c3nc(-c4ccc(O)cc4)c(Br)cc23)CC1` [SB-731579] was tested, and the “%Inh” value was 0%.
In the case of `O=C(Nc1cccc(Oc2ccc3nccn3n2)c1)Nc1cccc(C(F)(F)F)c1`, the “%Inh” value is reported as 0%.
In the case of `Nc1nccc(-c2ccc3c(N)n[nH]c3c2)n1` [GSK1034945], the “%Inh” value is reported as 21%.
In the case of `COc1cc2c(Nc3ccc(NC(=O)c4ccccc4)cc3)ncnc2cc1OCCCN1CCOCC1` [GSK301329], the “%Inh” value is reported as 14%.
With `COC(=O)c1cccc(NC(=O)NC2CCN(c3ccnc(Nc4cc(OC)c(OC)c(OC)c4)n3)C2)c1` (stereo not shown) [GSK1379767] the “%Inh” value was 12%.
With `COC(=O)Nc1nc2cc(Oc3ccc(NC(=O)Nc4cc(C(F)(F)F)ccc4Cl)cc3)ccc2[nH]1.Cl` [GW697465] the “%Inh” value was 0%.
`COc1cc2ncn(-c3cc(OCC4CCCCC4)c(C(N)=O)s3)c2cc1OC` [GSK204559] was tested, and the “%Inh” value was 0%.
With `CCCC(=O)Nc1n[nH]c2ncccc12` [SB-601436] the “%Inh” value was 0%.
For `Cl.c1ccc(Oc2ccc(Nc3ccnc4cc(-c5ccc(CN6CCNCC6)o5)ccc34)cc2)nc1` [GW567142], the “%Inh” value was 0%.
For `C[C@@H]1CNc2c(sc3ccc4nc(-c5ccncc5)ccc4c23)C(=O)N1`, the “%Inh” value was 21%.
`CCOC(=O)N1CCC(n2cnc(-c3ccc(F)cc3)c2-c2ccnc(N)n2)CC1` [SB-219952] was tested, and the “%Inh” value was 15%.
With `CC(=O)Nc1nc2cnc(Nc3cc(NC(=O)c4cccc(CC(C)(C)C#N)c4)ccc3C)nc2s1` the “%Inh” value was 1%.
`Cn1ccc2ncnc(Oc3ccc(NC(=O)Nc4cnn(C(C)(C)C)c4)c(Cl)c3)c21` was tested, and the “%Inh” value was 1%.
For `Cc1ccc(CC(=O)N2CCc3cc(-c4cn(C)c5ncnc(N)c45)ccc32)cc1` [GSK2634758], the “%Inh” value was 15%.
In the case of `N#Cc1cccc(C(=O)NC2CCN(c3ccnc(Nc4ccc(F)cc4)n3)C2)c1` (stereo not shown) [GSK1379708], the “%Inh” value is reported as 2%.
`Cl.Nc1n[nH]c2cc(-c3ccccn3)ccc12` [GSK2189892] was tested, and the “%Inh” value was 2%.
With `Cc1nnc(-c2ccc3occ(-c4ccc(S(C)=O)cc4)c3n2)o1` (stereo not shown) the “%Inh” value was 0%.
With `NC(=O)c1ccc(-c2cc3ncnc(SCC(=O)O)c3s2)cc1` the “%Inh” value was 0%.
`Cc1cccc2c(-c3ccncc3)c(-c3ccc(F)cc3)nn12.Cl` [GW461487] was tested, and the “%Inh” value was 27%.
With `CC(=O)c1c(-c2ccncc2)[nH]c(-c2ccncc2)c1C` [GW493036] the “%Inh” value was 0%.
